Test results published in ChEMBL document CHEMBL3988442, “University of Dundee, Small-Polar-MMV Screening Library” (2021).
Among all 66,000 compounds or so, about 960 (1.5%) showed an effect of 50% or more. The sample as a whole holds a higher share of strong results than the screen did.

System: Trypanosoma brucei
Assay: Trypanosoma brucei 72 hour study
Format: functional, organism-based
Set-up: scale not given: in the data most compounds retested in dose-response had high values

| Compound | Percent Effect (30.3 µM, […]) | Percent Effect (30 µM, 30.03 µM) |
| --- | --- | --- |
| CC(C)Oc1cc(N2C[C@H](C3CC3)[C@@H](N)C2)nc(N)n1 | – | 88.99% |
| COCCN1C(=O)[C@H]2CC[C@@H]1CN(S(=O)(=O)c1ccc(C#N)cc1)C2 | -35.87% | – |
| O=C(CC1CCCC1)N1C[C@H](OCc2ccncc2)[C@H]2OCCC[C@H]21.O=C(O)C(F)(F)F | – | -16.6% |
| Cl.O=C(c1ccccc1F)N1CC2(CCNCC2)c2cc(Cl)ccc21 | -26.55% | – |
| CCN(CC1CCOC1)C(=O)c1ccc(N2CCOCC2)c(F)c1 (configuration not stated) | -9.543% | – |
| Cc1ccccc1-n1ncc(C(C)N)c1C (configuration not stated) | -16.93% | – |
| CCCc1nc(NCC(=O)N2CCOCC2)c2c(n1)c(C)nn2CC | -24.9% | – |
| Cn1nc(C(=O)NCc2cccs2)c2c1CCS(=O)(=O)C2 | -10.45% | – |
| CCc1c(C)nc(-n2nc(C3CC3)cc2NC(C)=O)[nH]c1=O | – | -1.646% |
| CCOc1ccc(CC(=O)N2CCN(c3nccn3CC)CC2)cc1.Cl | 9.034% | – |
| COc1ccc(CN2CCC3(CCCN(c4ncc(F)cn4)C3)C2)cc1.O=C(O)C(F)(F)F (configuration not stated) | – | 46.33% |
| Cc1cnn(CCC(=O)N2CCN(C(=O)C3CC3)[C@@H]3CS(=O)(=O)C[C@@H]32)c1 | – | 64.13% |
| COc1ccc(NC(=O)CCc2c(C)nc3cc(O)nn3c2C)cn1 | – | 73.91% |
| Cc1cc(CCC(N)=O)cc(C2CCCN2Cc2cnc(C)nc2)n1 (configuration not stated) | -5.889% | – |
| COc1cccc(-c2cnc(C3CCNCC3)cn2)c1 | -29.22% | – |
| COc1cccc(N2CCN(CC(O)c3cc(C)sc3C)CC2)c1 (configuration not stated) | 80.96% | – |
| O=C(O)C(F)(F)F.O=C(c1cscn1)N1CCc2c(COCC3CC3)cncc2C1 | -26.29% | – |
| CCc1nc(C)cc(N2CCCC(C(=O)c3ccc(OC)cc3C)C2)n1 (configuration not stated) | 68.93% | – |
| Cc1ccc(C)c(-n2cc(CN3CCOCC3)c(-c3ccccc3)n2)c1 | 5.174% | – |
| CCN1C[C@@H]2[C@@H](OC)CCN(S(=O)(=O)c3ccccc3F)[C@@H]2C1.O=C(O)C(F)(F)F | – | 30.94% |
| COc1cc(CCC(=O)N2CCC(c3cc4ncccc4[nH]3)CC2)on1 | 13.01% | – |
| Cc1cccc(CNCC2COC3(CCCC3)O2)c1C (configuration not stated) | – | -15.5% |
| CC(=O)N(Cc1ncc(C)o1)C1CCN(Cc2ccc(F)c(F)c2)C1 (configuration not stated) | – | -4.591% |
| COCCN1CCC(CNC(=O)CCc2cc(F)ccc2F)C1 (configuration not stated) | – | -4.617% |

| Compound | Percent Effect (30.3 µM, […]) | Percent Effect (30 µM, 30.03 µM) |
| --- | --- | --- |
| Cn1cnnc1S(=O)(=O)C1CCN(S(=O)(=O)c2ccc(F)c(Cl)c2)CC1 | – | 73.39% |
| Cc1cccc(CN2CCC3(CC2)NC(=O)C[C@H]3c2cnn(C)c2)n1.O=C(O)C(F)(F)F | -5.843% | – |
| CCN1c2ccc(-c3cncn3CCCn3ccnc3C)cc2CC1C.Cl (configuration not stated) | 7.904% | – |
| CN(Cc1ccncc1)C1COC2(CCN(Cc3ccsc3)CC2)C1.O=C(O)C(F)(F)F.O=C(O)C(F)(F)F.O=C(O)C(F)(F)F (configuration not stated) | – | 11.15% |
| CSCC[C@@H](CO)Nc1ccc(-c2nc(-c3ccccc3C)no2)cn1 | 99.8% | – |
| Br.Cc1ccc(C(=O)CN(C2=NCCCCC2)c2ccccc2)cc1 | – | -7.636% |
| Cn1cc(C2CCCN2C(=O)c2cnc(C3CC3)s2)cn1 (configuration not stated) | – | -42.9% |
| CC(C)n1c(=O)nc2n1C(=O)N(c1ccccc1)C2 | – | 14.82% |
| CCS(=O)(=O)N1CCCC(Cc2cnccn2)C1 (configuration not stated) | -26.51% | – |
| CCN(Cc1ccncc1)c1cc(C2CCNCC2)nc(C)n1 | – | -25.3% |
| CN(CC(=O)NCC(F)(F)F)C(=O)c1ccc(C(=O)OC(C)(C)C)cc1 | – | 14.69% |
| CCN1CCN(c2ccccc2NC(=O)NCc2ccon2)CC1 | -63.99% | – |
| CCc1ncc(CN2CCOC(Cc3cccc(F)c3)C2)cn1 (configuration not stated) | -57.81% | – |
| O=C(NCC1CCCN(Cc2cccc3nonc23)C1)c1ccc[nH]1 (configuration not stated) | – | -46.2% |
| CC(=O)N1CCC(CCc2ccnc(NC(=O)c3ccccn3)c2)CC1 | 56.75% | – |
| CCCn1cc(-c2cc(-c3ccoc3)c(C#N)c(N)n2)c(C)n1 | – | -1.944% |
| O=C(c1cc(=O)n(-c2ccccc2)[nH]1)N1CCOC(C(F)(F)F)C1 (configuration not stated) | – | 25.14% |
| Cn1ccnc1-c1nc(NC2CCCC2)ncc1-c1cccc(F)c1 | 20.44% | – |
| COc1ccc(CNc2ncc(-c3cc(C)no3)c(C(C)C)n2)cc1 | 46.49% | – |
| COCC1c2c(cnn2CC2CC2)CCN1Cc1nccs1.O=C(O)C(F)(F)F.O=C(O)C(F)(F)F (configuration not stated) | – | 52.09% |
| CCC(=O)N1CCC2(CC1)CC(CC(=O)N(C)C)c1ccc(F)cc12 (configuration not stated) | -4.762% | – |
| Cc1ccccc1SC1CCN(C(=O)[C@H]2[C@@H]3CNC[C@@H]32)CC1 | 52.77% | – |
| Cc1cc2occ(CC(=O)N3CCC4(CCCN(C)C4=O)C3)c2cc1Cl (configuration not stated) | 2.516% | – |
